# Measured values reported in PubChem BioAssay (NCI).
# This is part of a sample that, as a whole, favours compounds with a hit. Of some 83,000 tested, about 20% had one in any assay.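 Plates (96-well) were seeded with cells, treated with compound at one concentration, and incubated for 48 hours before percent growth was determined.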 Values without a mark were called inactive. Activity calls are given as the source filed them. The calls were made as follows: active = growth percent below 10; inactive = the rest.
# How the values were obtained:
# Assay in all cases: NCI-60 one-dose screen, 48 h (100 = growth as untreated, 0 = no growth, -100 = all killed)
# Conditions in all cases: 10 µM unless noted
# NCI-H23 lung = tested on: NCI-H23 lung
# NCI-H226 lung = tested on: NCI-H226 lung
# NCI-H322M lung = tested on: NCI-H322M lung
# HOP-62 NSCLC = tested on: HOP-62 NSCLC
# NCI-H460 lung = tested on: NCI-H460 lung
# HOP-92 NSCLC = tested on: HOP-92 NSCLC
# NCI-H522 lung = tested on: NCI-H522 lung
# A549/ATCC NSCLC = tested on: A549/ATCC NSCLC
# 786-0 renal = tested on: 786-0 renal
# COLO 205 colon = tested on: COLO 205 colon
# DU-145 prostate = tested on: DU-145 prostate
# K-562 leukemia = tested on: K-562 leukemia
# MALME-3M melanoma = tested on: MALME-3M melanoma
# MDA-MB-231 breast = tested on: MDA-MB-231 breast
# RXF 393 renal = tested on: RXF 393 renal
# SF-268 CNS = tested on: SF-268 CNS
# SF-539 CNS = tested on: SF-539 CNS
# UACC-257 melanoma = tested on: UACC-257 melanoma
# M14 melanoma = tested on: M14 melanoma
SMILES,growth (NCI-H23 lung),growth (NCI-H226 lung),growth (NCI-H322M lung),growth (HOP-62 NSCLC),growth (NCI-H460 lung),growth (HOP-92 NSCLC),growth (NCI-H522 lung),growth (A549/ATCC NSCLC),growth (786-0 renal),growth (COLO 205 colon),growth (DU-145 prostate),growth (K-562 leukemia),growth (MALME-3M melanoma),growth (MDA-MB-231 breast),growth (RXF 393 renal),growth (SF-268 CNS),growth (SF-539 CNS),growth (UACC-257 melanoma),growth (M14 melanoma)
C/C(=N/NC(N)=S)C(=O)O,101%,90.1%,103%,107%,99.3%,107%,95.9%,76%,102%,119%,102%,55.3%,102%,91.1%,116%,101%,101%,61.1%,97.4%
COc1cc(-c2cc(-c3nc4cc(Cl)c(Cl)cc4[nH]3)[nH]n2)cc(OC)c1OC,75.3%,38%,92.3%,80.6%,69.7%,61.2%,45.8%,69.5%,87.4%,46.8%,92.5%,17.5%,46.4%,74%,70.6%,96.5%,77.8%,88%,62.3%
C#Cc1cc2c(N)c(C(=O)c3cc(OC)c(OC)c(OC)c3)[nH]c2cc1OC,43.1%,50%,43.2%,24.4%,15.6%,-4.39% (active),-4.05% (active),45.4%,46.8%,-16.3% (active),19%,13.4%,25.7%,49.2%,-5.3% (active),49.6%,-23.6% (active),70.5%,–
C/C(=N\Nc1cc(C)c2ccccc2n1)c1ccccn1,14%,-2.65% (active),-2.12% (active),15.1%,-44.7% (active),-13.9% (active),-25.7% (active),-0.781% (active),-63.9% (active),3.41% (active),18.3%,-41.4% (active),-77.9% (active),-28.7% (active),-77.4% (active),-6.64% (active),-53.8% (active),-62.1% (active),-81.4% (active)
c1ccc(C2Cc3ccccc3C2=NC2CCCCC2)cc1 (stereo not drawn),98.1%,100%,102%,113%,116%,68.4%,88.8%,103%,97.5%,115%,115%,99.6%,116%,97.2%,110%,102%,89.3%,110%,91.7%
Nc1c(C(=O)Nc2cccc(Br)c2)sc2nc3c(cc12)C(=O)CCC3,34%,75.1%,64.7%,40.4%,4.31% (active),79.3%,-20% (active),24.4%,51.8%,-11.2% (active),1.18% (active),13.7%,16.6%,38.5%,-1.14% (active),62.6%,25.5%,68%,35.7%
COc1cc2c(cc1OC)C(=O)/C(=C/c1cc(-c3ccc4c(c3)OCO4)n[nH]1)C2,22.4%,47.1%,-5.69% (active),-52.5% (active),-82.2% (active),-4.09% (active),-63.6% (active),27.8%,-89.8% (active),7.58% (active),1.19% (active),-41.5% (active),43.7%,24.6%,-39.8% (active),-53.4% (active),-80.9% (active),77.1%,5.68% (active)
O=C(CI)Nc1ccc(O)c2ccccc12,-7.45% (active),-13.1% (active),104%,46.9%,32.5%,-24.8% (active),-79.4% (active),64.8%,-22.5% (active),-85.6% (active),41.9%,-16.2% (active),-14% (active),-11.8% (active),-89.7% (active),-0.419% (active),-28.6% (active),10.7%,-58.9% (active)
O=c1c(CNc2ccc(S(=O)(=O)Nc3nccs3)cc2)coc2ccccc12,110%,96.1%,87.6%,98.7%,102%,80.1%,82.8%,95.5%,103%,119%,110%,92.2%,99.7%,98.8%,103%,113%,107%,106%,104%
COc1cc(-c2cc(-c3nc4ccc(F)cc4[nH]3)[nH]n2)cc(OC)c1OC,15.8%,-11.1% (active),48.7%,8.23% (active),33.5%,25.8%,9.45% (active),29%,53.7%,20.9%,35.5%,0.735% (active),7.29% (active),49.4%,36.5%,36.4%,52.6%,29.6%,21.5%
NC1(N)C=CC2=C(C=C1)C1(N)C3=C(C=CC(N)(N)C=C3)N2C2(N)C3=C(C=CC(N)(N)C=C3)N1C1=C2C=CC(N)(N)C=C1,79.5%,97.7%,99.8%,89.8%,94.6%,70.3%,28.4%,88.8%,84.3%,104%,97%,81.7%,103%,67.3%,104%,86.8%,73.4%,89.7%,94.5%
COc1ccc(-c2nc3ccccn3c2-c2nc3ccc(Cl)cc3[nH]2)cc1,98.3%,90.1%,103%,114%,98.8%,85%,73.9%,92.5%,97.6%,110%,107%,54.6%,109%,95.2%,95.8%,112%,98.9%,94.2%,103%
Oc1cc(/C=C/c2nc(N3CCOCC3)c3cc(Cl)c(Cl)cc3n2)cc(O)c1O,101%,85.8%,113%,97.2%,101%,102%,88.6%,106%,95.7%,108%,104%,81.5%,107%,106%,98.8%,108%,94.1%,99.8%,102%
CCc1ccc(-c2ccc(Nc3ccccc3)nn2)cc1S(N)(=O)=O,86%,86.8%,107%,92.9%,51.2%,80.2%,71.5%,80.5%,94.3%,94.8%,77.1%,12.5%,71.4%,69.3%,77.3%,78.6%,84.3%,83.7%,67.1%
CC(C)=CCC/C(C)=C/CC/C(C)=C/CSC[C@H](NC(=O)CCCCCN1CCN(C)CC1)C(=O)NC1CCCCCC1,58.1%,82.1%,88.7%,91.7%,2.84% (active),32.6%,59.8%,64.2%,75.9%,-71% (active),53%,-17.4% (active),-13.7% (active),-89.1% (active),80.3%,75.1%,82.9%,76.2%,83.7%
COc1cccc(NC(=O)c2sc3nc4c(cc3c2N)C(=O)CCC4)c1,21.8%,74.9%,56.5%,27.8%,1.73% (active),57.3%,-21.1% (active),22.5%,41.1%,0.646% (active),11.8%,5.55% (active),50.1%,14.7%,41%,39.2%,-7.27% (active),66.5%,12.5%
